Assay results from PubChem BioAssay (NCI).
This is part of a sample that, as a whole, favours compounds with a hit. Of some 83,000 tested, about 20% had one in any assay.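 Note: values are percent growth. 100 is the growth of untreated cells, values between 100 and 0 indicate rising inhibition; between -100 and 0 indicates cell death.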 A number with no mark means an inactive call. Active and inactive are the calls of the source. How the source made its calls: active means growth percent below 10; inactive means the rest.

Each compound was assayed on K-562 leukemia (assay: NCI-60 one-dose screen, 48 h (100 = growth as untreated, 0 = no growth, -100 = all killed)). Conditions: 10 µM unless noted.

Row | SMILES | growth
1 | CC(=O)Nc1nc2c(c(N)c1C#N)C(c1cccc(Cl)c1)C1=C(CCCC1=O)N2c1sc2c(c1C#N)CCCC2 (stereo not drawn) | 29.8%
2 | C#Cc1ccccc1NC(=O)c1sc2nc3c(cc2c1N)CCCCCC3 | 74.5%
3 | C=C(C)[C@@H]1CC[C@]2(C(=O)N3CCN(C)CC3)CC[C@]3(C)[C@H](CC[C@@H]4[C@@]5(C)C/C(=C/c6ccco6)C(=O)C(C)(C)[C@@H]5CC[C@]43C)[C@@H]12 | 36.2%
4 | CCCCC(=O)Nc1c(C(=O)Nc2ccccc2)sc2nc3c(cc12)C(OC(=O)CCCC)CCC3 (stereo not drawn) | 85.3%
5 | C#CC[C@@H]1C[C@]2(C)[C@H]3CC[C@@H]4[C@H]5[C@H](C(=C)C)CC[C@]5(C(=O)O)CC[C@@]4(C)[C@]3(C)CC[C@H]2C(C)(C)[C@H]1O | 35.1%
6 | Cc1ccc(-c2nc(C#N)c(S(=O)(=O)N(C)CCO)o2)cc1 | 25%
7 | FC(F)(F)c1ccc2c(Nc3cccc(C4CC(c5ccccc5)=NN4c4ccc(Cl)cc4)c3)ccnc2c1 (stereo not drawn) | 6.6% (active)
8 | COc1ccc2nc(-c3ccc(OC)c(OC)c3)cc(-c3nnc(SCC(=O)Nc4ccc(/C(C)=N\O)cc4)n3-c3ccccc3)c2c1 | 63.5%
